Test results as given in PubChem BioAssay AID1159580 (chemical genetic matrix, 2015).
Several values for one entry are separate records, joined by “and”; a condition that tells them apart may be missing. Equal values may be shown once. The whole screen tested about 5,500 compounds, of which about 2,000 (36%) were called active. Roughly 18% stayed inconclusive and do not appear here. Cut-off read from the data, not from the text of the source: active = normalized growth mostly below about 0.91 (no sharp cut-off); inconclusive = no clear call, values can overlap the other calls; inactive = mostly above about 0.92. The list shows a part of the results.

Assay: chemical genetic growth profiling, strain panel (AID 1159580);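 note: tested at 20 µM; growth read once vehicle control cultures reached saturation at 30 °C; 1 = growth at the plate median or of vehicle wells; lower values mean less growth of the strain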
Settings: S. cerevisiae deletion strains, growth OD

Measured: normalized growth

CCCCCC1C(=O)CCC1CC(=O)O (stereo unspecified)
inactive: locus YAL013W, strain DEP1, active compounds read low 0.997 | locus YAL021C, strain ccr4, active compounds read low 0.984 | locus YAL026C, strain drs2, active compounds read low 0.994 | locus YAL030W, strain snc1, active compounds read low 0.984 | locus YBL061C, strain skt5, active compounds read low 0.988 | locus YBR009C, strain hhf1, active compounds read low 1.01 | locus YBR021W, strain FUR4, active compounds read low 0.991 | locus YBR023C, strain chs3, active compounds read low 0.99 | locus YBR171W, strain sec66, active compounds read low 1 | locus YBR229C, strain ROT2, active compounds read low 1 | locus YBR231C, strain swc5, active compounds read low 1 | locus YBR279W, strain paf1, active compounds read low 0.98 | locus YCL011C, strain gbp2, active compounds read low 0.995 | locus YCL016C, strain dcc1, active compounds read low 0.98 | locus YCL029C, strain bik1, active compounds read low 0.998 | locus YCL061C, strain MRC1, active compounds read low 0.991 | locus YCL069W, strain vba3, active compounds read low 0.995 | locus YCR088W, strain abp1, active compounds read low 0.976 | locus YDL005C, strain med2, active compounds read low 0.982 | locus YDL035C, strain GPR1, active compounds read low 1.01 | locus YDL040C, strain nat1, active compounds read low 0.995 | locus YDL074C, strain BRE1, active compounds read low 1.01 | locus YDL101C, strain DUN1, active compounds read low 1.01 | locus YDL134C, strain PPH21, active compounds read low 1.06 | locus YDL185W, strain tfp1, active compounds read low 0.974 | locus YDL192W, strain arf1, active compounds read low 0.986 | locus YDR001C, strain nth1, active compounds read low 0.986 | locus YDR069C, strain doa4, active compounds read low 1.01 | locus YDR101C, strain arx1, active compounds read low 0.99 | locus YDR137W, strain rgp1, active compounds read low 0.998 | locus YDR150W, strain NUM1, active compounds read low 1.02 | locus YDR159W, strain sac3, active compounds read low 0.997 | locus YDR162C, strain NBP2, active compounds read low 1.04 | locus YDR195W, strain ref2 0.999 | locus YDR297W, strain sur2, active compounds read low 0.988 | locus YDR318W, strain mcm21, active compounds read low 0.992 | locus YDR334W, strain swr1, active compounds read low 0.981 | locus YDR335W, strain msn5, active compounds read low 0.981 | locus YDR388W, active compounds read low 0.994 | locus YDR392W, strain spt3, active compounds read low 0.91 | locus YDR502C, strain sam2, active compounds read low 1.01 | locus YEL003W, strain gim4, active compounds read low 0.987 | locus YEL037C, strain rad23, active compounds read low 0.972 | locus YEL061C, strain CIN8 (second series), active compounds read low 0.984 | locus YEL061C, strain CIN8, active compounds read low 1 | locus YER015W, strain faa2, active compounds read low 0.983 | locus YER016W, strain bim1, active compounds read low 0.984 | locus YER110C, active compounds read low 0.982 | locus YER111C, strain swi4, active compounds read low 0.975 | locus YER155C, strain BEM2 (second series), active compounds read low 0.982 | locus YER155C, strain BEM2, active compounds read low 0.989 | locus YER167W, strain BCK2, active compounds read low 1.01 | locus YFR010W, strain ubp6, active compounds read low 0.987 | locus YGL078C, strain dbp3, active compounds read low 0.988 | locus YGL086W, strain mad1, active compounds read low 0.994 | locus YGL167C, strain pmr1, active compounds read low 0.986 | locus YGL173C, strain kem1, active compounds read low 0.989 | locus YGL227W, strain vid30, active compounds read low 0.998 | locus YGL240W, strain doc1, active compounds read low 0.998 | locus YGL248W, strain PDE1, active compounds read low 0.998 | locus YGL253W, strain hxk2, active compounds read low 0.996 | locus YGR135W, strain pre9, active compounds read low 0.994 | locus YGR252W, strain gcn5, active compounds read low 0.993 | locus YHR013C, strain ard1, active compounds read low 0.972 | locus YHR027C, strain rpn1, active compounds read low 0.98 | locus YHR030C, strain SLT2, active compounds read low 0.992 and 0.982 | locus YHR079C, strain IRE1 (second series), active compounds read low 0.987 | locus YHR079C, strain IRE1, active compounds read low 0.99 | locus YHR094C, strain hxt1, active compounds read low 0.969 | locus YHR129C, strain ARP1, active compounds read low 1 | locus YHR142W, strain chs7, active compounds read low 0.973 | locus YHR200W, strain rpn10, active compounds read low 0.988 | locus YIL066C, strain RNR3, active compounds read low 1.03 | locus YIL073C, strain SPO22, active compounds read low 1.04 | locus YIL125W, strain kgd1, active compounds read low 0.985 | locus YIR030C, strain dcg1, active compounds read low 0.986 | locus YJL092W, strain hpr5, active compounds read low 0.983 | locus YJL095W, strain BCK1 (second series), active compounds read low 0.993 | locus YJL095W, strain BCK1, active compounds read low 1.05 and 0.989 | locus YJL115W, strain asf1, active compounds read low 0.973 | locus YJL129C, strain trk1, active compounds read low 0.961 | locus YJL134W, strain LCB3, active compounds read low 0.991 | locus YJL154C, strain vps35, active compounds read low 0.982 | locus YJL164C, strain tpk1, active compounds read low 0.998 | locus YJL166W, strain qcr8, active compounds read low 0.996 | locus YJL168C, strain set2, active compounds read low 0.991 | locus YJL187C, strain SWE1 (second series), active compounds read low 1.02 | locus YJL187C, strain SWE1, active compounds read low 0.984 | locus YJR043C, strain POL32, active compounds read low 1.03 | locus YJR066W, strain TOR1, active compounds read low 0.967 | locus YKL009W, strain mrt4, active compounds read low 0.972 | locus YKL068W, active compounds read low 0.981 | locus YKL085W, strain MDH1 (second series), active compounds read low 0.992 | locus YKL085W, strain MDH1, active compounds read low 0.992 | locus YKL160W, strain elf1, active compounds read low 0.978 | locus YKL190W, strain CNB1, active compounds read low 1 | locus YKR001C, strain vps1, active compounds read low 0.987 | locus YKR026C, strain gcn3, active compounds read low 0.985 | locus YKR091W, strain srl3, active compounds read low 0.98 | locus YLL001W, strain dnm1, active compounds read low 0.961 | locus YLL026W, active compounds read low 0.994 | locus YLL041C, strain sdh2, active compounds read low 0.989 | locus YLR027C, strain aat2, active compounds read low 0.984 | locus YLR039C, strain RIC1, active compounds read low 1.06 | locus YLR058C, strain SHM2, active compounds read low 1.01 | locus YLR102C, strain apc9, active compounds read low 0.978 | locus YLR113W, strain HOG1, active compounds read low 0.95 | locus YLR221C, strain rsa3, active compounds read low 0.993 | locus YLR258W, strain gsy2, active compounds read low 0.986 | locus YLR262C, strain YPT6 (second series), active compounds read low 0.99 | locus YLR262C, strain YPT6, active compounds read low 1.07 | locus YLR268W, strain sec22, active compounds read low 1 | locus YLR320W, strain mms22, active compounds read low 0.967 | locus YLR330W, strain CHS5, active compounds read low 0.993 | locus YLR342W, strain FKS1 (second series), active compounds read low 1.02 | locus YLR342W, strain FKS1, active compounds read low 0.982 | locus YLR357W, strain rsc2, active compounds read low 0.994 | locus YLR370C, strain arc18, active compounds read low 0.983 | locus YLR371W, strain rom2, active compounds read low 0.987 | locus YLR384C, strain iki3, active compounds read low 0.978 | locus YLR418C, strain cdc73, active compounds read low 0.989 | locus YML016C, strain PPZ1, active compounds read low 0.995 | locus YML032C, strain rad52, active compounds read low 0.987 | locus YML120C, strain ndi1, active compounds read low 0.99 | locus YML124C, strain tub3, active compounds read low 0.985 | locus YMR058W, strain fet3, active compounds read low 0.983 | locus YMR078C, strain ctf18, active compounds read low 1.01 | locus YMR125W, strain sto1, active compounds read low 0.965 | locus YMR129W, active compounds read low 0.989 | locus YMR205C, strain PFK2, active compounds read low 0.969 | locus YMR223W, strain ubp8, active compounds read low 0.994 | locus YMR231W, strain pep5, active compounds read low 0.983 | locus YMR307W, strain GAS1, active compounds read low 1.06 | locus YNL067W, strain RPL9B, active compounds read low 1.04 | locus YNL071W, strain lat1, active compounds read low 0.99 | locus YNL128W, strain TEP1, active compounds read low 1 | locus YNL183C, strain NPR1, active compounds read low 0.931 | locus YNL209W, strain ssb2, active compounds read low 0.995 | locus YNL233W, strain BNI4, active compounds read low 1.03 | locus YNL248C, strain rpa49, active compounds read low 0.99 | locus YNL250W, strain rad50, active compounds read low 0.976 | locus YNL271C, strain bni1, active compounds read low 0.969 | locus YNL298W, strain CLA4, active compounds read low 0.968 | locus YNL307C, strain MCK1, active compounds read low 0.989 | locus YNL322C, strain KRE1 (second series), active compounds read low 0.972 | locus YNR049C, strain mso1, active compounds read low 0.984 | locus YNR052C, strain pop2, active compounds read low 0.975 | locus YOL006C, strain TOP1, active compounds read low 1.02 | locus YOL012C, strain htz1 1.21 | locus YOL147C, strain pex11, active compounds read low 0.986 | locus YOR001W, strain rrp6, active compounds read low 0.997 | locus YOR061W, strain CKA2, active compounds read low 0.996 | locus YOR069W, strain VPS5, active compounds read low 0.993 | locus YOR070C, strain gyp1, active compounds read low 0.99 | locus YOR080W, strain dia2, active compounds read low 0.987 | locus YOR083W, strain WHI5, active compounds read low 0.959 | locus YOR106W, strain vam3, active compounds read low 0.987 | locus YOR136W, strain idh2, active compounds read low 0.982 | locus YOR144C, strain elg1, active compounds read low 0.994 | locus YOR184W, strain ser1, active compounds read low 1.02 | locus YOR231W, strain MKK1, active compounds read low 1.01 | locus YOR265W, strain rbl2, active compounds read low 0.989 | locus YOR270C, strain vph1, active compounds read low 0.961 | locus YOR290C, strain snf2, active compounds read low 0.916 | locus YOR316C, strain cot1, active compounds read low 0.981 | locus YPL051W, strain arl3, active compounds read low 0.982 | locus YPL055C, strain LGE1, active compounds read low 1.06 | locus YPL078C, strain atp4, active compounds read low 0.979 | locus YPL106C, strain sse1, active compounds read low 0.99 | locus YPL240C, strain hsp82, active compounds read low 0.985 | locus YPL256C, strain CLN2, active compounds read low 0.964 | locus YPR119W, strain clb2, active compounds read low 0.988 | locus YPR141C, strain kar3, active compounds read low 0.981 | locus YPR163C, strain tif3, active compounds read low 0.978 | locus YPR167C, strain met16, active compounds read low 0.997 | strain wtn01, active compounds read low 1.01
